# Data taken from PubChem BioAssay (Tox21).
# Inconclusive results are not listed. Where a call stands in place of a potency, no number is given. Calls of active or inactive are those of the source. Unless noted, the call rests on the fitted dose curve.
# Experiments:
# [1] = Nuclear factor erythroid 2-related factor 2/antioxidant responsive element (Nrf2/ARE) small molecule agonists: qHTS cell viability counter screen in human keratinocytes (AID 1919968; active means well fitted curve in the direction sought with a large enough effect in the repeat runs; an effect the other way counts as inactive or inconclusive; further: nearly all actives have a fitted effect of over 55% in size; further: potency means the concentration at half of the fitted maximal effect)
# Procedure, shortened: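 After a 5 h attachment period, ARE-reporter keratinocytes were dosed with compounds in DMSO and then cultured 23 h at 37 C. Cell viability came from CellTiter-Fluor signal read after a further 1 h.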
# [2] = Nuclear factor erythroid 2-related factor 2/antioxidant responsive element (Nrf2/ARE) small molecule agonists: luciferase reporter gene qHTS assay in human keratinocytes (AID 1919969); further: nearly all actives have a fitted effect of over 35% in size; further: potency means the concentration at half of the fitted maximal effect
# [3] = target: KiSS-1 receptor (Homo sapiens) (UniProt Q969F8); experiment: Human kisspeptin (KISS1R) small molecule agonists, calcium flux assay in KISS1R-HEK293 cells (AID 1920064; active means well fitted curve in the direction sought with a large enough effect in the repeat runs; an effect the other way counts as inactive or inconclusive)
# Procedure, shortened: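 Kinetic calcium assay, 1 s sampling over 3 min at Ex/Em 480/540, in HEK293 cells engineered with human KISS1R; compounds delivered in DMSO after 1 h dye loading.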
# [4] = G protein-coupled receptor (GPCR) small molecule agonists, calcium flux assay: HEK293 wild type cell line counter screen (AID 1920065)
# Procedure, shortened: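 Calcium-sensitive dye, loaded 1 h at 37 C into cells cultured 18 h, reports compound-evoked calcium release as fluorescence (Ex/Em 480/540), measured over 3 min. Agonist mode; 15-point titrations, triplicate.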
# [5] = p53 small molecule agonists, cell-based qHTS assay with human liver microsomes (AID 1963577);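 further: p53 response element beta-lactamase reporter cells with liver microsomes plus NADPH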
# Procedure, shortened: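 16 h, 37 C exposure of p53RE-bla cells to compounds with human liver microsomes and NADPH (0.5 mg/mL final each); detection via LiveBLAzer mixture, 2 h dark at room temperature.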
# [6] = p53 small molecule agonists, cell-based qHTS assay with rat liver microsomes (AID 1963578)
# Procedure, shortened: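 With rat liver microsomes and NADPH present (0.5 mg/mL final each), p53RE-bla cells are treated with compound for 16 h at 37 C. LiveBLAzer detection mixture is then applied for 2 h at room temperature in the dark.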
# [7] = p53 small molecule agonists, cell-based qHTS assay with human liver microsomes: qHTS cell viability counter screen (AID 1963579); further: nearly all actives have a fitted effect of over 45% in size; further: potency means the concentration at half of the fitted maximal effect
# Procedure, shortened: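 In this multiplexed counter screen, the reporter plates were subsequently treated with CellTiter-Glo so that cell viability, reflected by luminescence, could be recorded for p53RE-bla cells dosed 16 h with compounds under microsomal activation (HLM and NADPH).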
# [8] = p53 small molecule agonists, cell-based qHTS assay with rat liver microsomes: qHTS cell viability counter screen (AID 1963580); further: nearly all actives have a fitted effect of over 45% in size
# Procedure, shortened: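 p53RE-bla HCT-116 cells were exposed 16 h at 37 C to compounds with rat liver microsomes (0.5 mg/mL) and NADPH (0.5 mg/mL). Viability was measured in the same wells as ATP content by CellTiter-Glo luminescence.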
# [9] = p53 small molecule agonists, cell-based qHTS assay: qHTS cell viability counter screen (AID 1963581); further: nearly all actives have a fitted effect of over 45% in size
# Procedure, shortened: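 Following 5 h attachment, HCT-116 p53RE-bla cells took up compound for 16 h at 37 C; the reporter was read with B/G FRET substrate (2 h RT), and viability then via CellTiter-Glo ATP luminescence.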
# [10] = target: 5-hydroxytryptamine receptor 2A (Homo sapiens) (UniProt P28223); experiment: 5-hydroxytryptamine receptor 2A (HTR2A) small molecule agonists, cell-based qHTS assay (AID 1963587); further: nearly all actives have a fitted effect of over 30% in size; further: potency means the concentration at half of the fitted maximal effect
# Procedure, shortened: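 CHO cells stably expressing human HTR2A, plated 18 h, loaded with calcium dye 1 h at 37 C. Agonist mode: compounds added and intracellular calcium fluorescence recorded kinetically for 2 min at 1 sec intervals.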
# [11] = target: Muscarinic acetylcholine receptor M1 (Homo sapiens) (UniProt P11229); experiment: Cholinergic receptor muscarinic 1 (CHRM1) small molecule antagonists, cell-based qHTS assay (AID 1963588); further: nearly all actives have a fitted effect of over 40% in size; further: potency means the concentration at half of the fitted maximal effect
# Procedure, shortened: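 CHRM1-CHO calcium-flux assay, antagonist mode. Cells were seeded 18 h, dye-loaded 1 h at 37 C and given compound for 5 min at RT, then acetylcholine was added at 50nM. FDSS fluorescence was read 3 min; 15 concentrations, three runs.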
# [12] = target: Muscarinic acetylcholine receptor M1 (Homo sapiens) (UniProt P11229); experiment: Cholinergic receptor muscarinic 1 (CHRM1) small molecule agonists, cell-based qHTS assay (AID 1963589); further: nearly all actives have a fitted effect of over 35% in size
# Procedure, shortened: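 Measures agonist-induced intracellular calcium rise. Stable human CHRM1 CHO line, 1 h dye load at 37 C, compounds from DMSO, kinetic fluorescence read.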
# [13] = cAMP Responsive Elements (CRE) small molecule antagonists, cell-based qHTS assay (AID 1963591; active means well fitted inhibition curve with a large enough effect in the signal ratio in the repeat runs, not every such curve was filed as active; the % refers to the signal ratio)
# Procedure, shortened: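 HEK293T cells carrying a CRE-driven beta-lactamase reporter receive compound and NKH477 (0.25 uM final) for 3 h. Fluorescence from LiveBLAzer B/G FRET substrate is read after 2 h at room temperature.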
# [14] = target: Beta-2 adrenergic receptor (Homo sapiens) (UniProt P07550); experiment: Adrenergic beta2 receptor (ADRB2) small molecule antagonists, cell-based qHTS assay (AID 1963592); further: nearly all actives have a fitted effect of over 50% in size; further: potency means the concentration at half of the fitted maximal effect
# Procedure, shortened: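 Cells (CHO, stable ADRB2 overexpression) incubated 18-20hr at 37C; compounds added from DMSO; agonist mix (1nM isoproterenol, 100uM IBMX, 25uM Ro-20-1724) added; 0.5hr RT; d2-cAMP and anti-cAMP-cryptate added; 1hr RT; 665/615 nm read.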
# [15] = target: Beta-2 adrenergic receptor (Homo sapiens) (UniProt P07550); experiment: Adrenergic beta2 receptor (ADRB2) small molecule agonists, cell-based qHTS assay (AID 1963593);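 further: CHO cells stably overexpressing human ADRB2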
# Procedure, shortened: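 CHO cells stably over-expressing ADRB2 were plated overnight at 37C, then dosed with compounds plus a stimulation mix containing 100uM IBMX and 25uM Ro-20-1724 for 0.5hr at room temperature. cAMP was measured by HTRF competition, 1hr.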
# [16] = target: D(2) dopamine receptor (Homo sapiens) (UniProt P14416); experiment: Dopamine D2 receptor (DRD2) small molecule agonists, cell-based qHTS assay (AID 1963594); further: nearly all actives have a fitted effect of over 35% in size
# Procedure, shortened: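 HEK293 cells stably expressing human DRD2, pre-treated with PDE inhibitor Ro20-1724 (0.1 mM final) and compound 10 min at room temperature, then stimulated with NKH477 (200nM […]) for 30 min. cAMP read by HTRF (665/620 nm).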
# [17] = target: D(2) dopamine receptor (Homo sapiens) (UniProt P14416); experiment: Dopamine D2 receptor (DRD2) small molecule antagonists, cell-based qHTS assay (AID 1963595; active means well fitted inhibition curve with a large enough effect in the signal ratio in the repeat runs, with a control signal flat; the % refers to the signal ratio; further: potency means the concentration at half of the fitted maximal effect)
# Procedure, shortened: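 HTRF cAMP read-out at 665 and 620 nm emission (340 nm excitation). Antagonist mode: compounds were tested against 12 nM quinpirole in DRD2-HEK293 cells, with 200 nM NKH477 raising cAMP and 0.1 mM Ro20-1724 blocking its breakdown.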
# [18] = p53 small molecule agonists, cell-based qHTS assay (AID 1963582; active means well fitted activation curve with a large enough effect in the signal ratio in the repeat runs, not every such curve was filed as active; the % refers to the signal ratio)
# Procedure, shortened: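 In this cell-based concentration-response screen, a p53 response element drives beta-lactamase; cells received DMSO-borne compounds after 5 h culture and were incubated a further 16 h before FRET substrate development.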
# [19] = target: 5-hydroxytryptamine receptor 2A (Homo sapiens) (UniProt P28223); experiment: 5-hydroxytryptamine receptor 2A (HTR2A) small molecule antagonists, cell-based qHTS assay (AID 1963586); further: nearly all actives have a fitted effect of over 45% in size; further: potency means the concentration at half of the fitted maximal effect
# Procedure, shortened: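 Antagonist-mode intracellular calcium assay: DOI (4 nM) added after 5 min compound pre-incubation at room temperature to dye-loaded HTR2A-CHO cells. Fluorescence followed for 3 min, sampled every second.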
# [20] = cAMP Responsive Elements (CRE) small molecule agonists, cell-based qHTS assay (AID 1963590)
# Procedure, shortened: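 A CRE-responsive beta-lactamase reporter in HEK 293T cells was used. Treatment ran 3 h at 37 C; detection used LiveBLAzer B/G FRET substrate for 2 h at room temperature.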
# Beta-2 adrenergic receptor (Homo sapiens), sequence (P07550 whole entry, looked up): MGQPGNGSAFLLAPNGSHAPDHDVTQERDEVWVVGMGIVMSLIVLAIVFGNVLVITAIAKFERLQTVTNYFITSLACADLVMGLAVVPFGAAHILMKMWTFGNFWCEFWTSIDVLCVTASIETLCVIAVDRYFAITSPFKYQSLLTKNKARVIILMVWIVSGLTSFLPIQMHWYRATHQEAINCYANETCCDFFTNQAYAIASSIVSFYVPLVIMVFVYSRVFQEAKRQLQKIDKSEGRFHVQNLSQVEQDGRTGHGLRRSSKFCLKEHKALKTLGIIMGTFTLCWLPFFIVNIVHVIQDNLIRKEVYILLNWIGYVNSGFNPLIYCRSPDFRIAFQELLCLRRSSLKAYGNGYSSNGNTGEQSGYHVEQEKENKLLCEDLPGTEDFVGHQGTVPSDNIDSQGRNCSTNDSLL
# D(2) dopamine receptor (Homo sapiens), sequence (P14416 whole entry, looked up): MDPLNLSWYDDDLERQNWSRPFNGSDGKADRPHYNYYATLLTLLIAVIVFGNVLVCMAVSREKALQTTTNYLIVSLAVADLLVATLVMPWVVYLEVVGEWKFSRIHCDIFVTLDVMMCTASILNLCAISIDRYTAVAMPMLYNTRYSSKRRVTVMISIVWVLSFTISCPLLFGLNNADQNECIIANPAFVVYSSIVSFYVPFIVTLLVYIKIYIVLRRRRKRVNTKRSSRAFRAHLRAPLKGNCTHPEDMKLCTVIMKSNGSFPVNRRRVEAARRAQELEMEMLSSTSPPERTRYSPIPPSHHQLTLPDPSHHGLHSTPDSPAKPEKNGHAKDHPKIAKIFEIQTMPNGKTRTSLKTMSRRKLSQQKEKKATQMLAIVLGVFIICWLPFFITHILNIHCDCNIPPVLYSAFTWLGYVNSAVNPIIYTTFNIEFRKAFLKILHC
# Muscarinic acetylcholine receptor M1 (Homo sapiens), sequence (P11229 whole entry, looked up): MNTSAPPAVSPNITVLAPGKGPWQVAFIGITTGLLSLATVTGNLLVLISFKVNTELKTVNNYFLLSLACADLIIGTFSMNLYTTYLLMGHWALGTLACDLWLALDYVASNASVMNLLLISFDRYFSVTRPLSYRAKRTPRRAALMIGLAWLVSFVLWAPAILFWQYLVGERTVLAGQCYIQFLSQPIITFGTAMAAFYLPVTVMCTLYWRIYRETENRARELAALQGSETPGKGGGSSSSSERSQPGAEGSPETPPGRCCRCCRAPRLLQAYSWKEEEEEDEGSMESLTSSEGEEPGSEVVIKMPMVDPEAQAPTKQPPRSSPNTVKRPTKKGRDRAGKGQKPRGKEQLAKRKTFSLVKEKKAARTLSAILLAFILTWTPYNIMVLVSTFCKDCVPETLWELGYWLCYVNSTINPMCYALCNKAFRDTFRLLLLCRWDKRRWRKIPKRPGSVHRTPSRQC
# KiSS-1 receptor (Homo sapiens), sequence (Q969F8 whole entry, looked up): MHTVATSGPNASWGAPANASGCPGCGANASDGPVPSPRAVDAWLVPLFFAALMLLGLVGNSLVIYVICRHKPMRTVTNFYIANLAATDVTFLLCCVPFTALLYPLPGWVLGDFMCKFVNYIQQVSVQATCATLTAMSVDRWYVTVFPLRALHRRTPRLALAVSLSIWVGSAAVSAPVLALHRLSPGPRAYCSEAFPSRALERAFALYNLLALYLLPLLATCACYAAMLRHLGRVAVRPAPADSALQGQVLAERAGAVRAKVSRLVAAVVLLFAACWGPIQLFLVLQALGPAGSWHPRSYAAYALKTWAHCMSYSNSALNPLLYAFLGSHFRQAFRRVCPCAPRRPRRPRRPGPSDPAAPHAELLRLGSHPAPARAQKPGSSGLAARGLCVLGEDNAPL
# 5-hydroxytryptamine receptor 2A (Homo sapiens), sequence (P28223 whole entry, looked up): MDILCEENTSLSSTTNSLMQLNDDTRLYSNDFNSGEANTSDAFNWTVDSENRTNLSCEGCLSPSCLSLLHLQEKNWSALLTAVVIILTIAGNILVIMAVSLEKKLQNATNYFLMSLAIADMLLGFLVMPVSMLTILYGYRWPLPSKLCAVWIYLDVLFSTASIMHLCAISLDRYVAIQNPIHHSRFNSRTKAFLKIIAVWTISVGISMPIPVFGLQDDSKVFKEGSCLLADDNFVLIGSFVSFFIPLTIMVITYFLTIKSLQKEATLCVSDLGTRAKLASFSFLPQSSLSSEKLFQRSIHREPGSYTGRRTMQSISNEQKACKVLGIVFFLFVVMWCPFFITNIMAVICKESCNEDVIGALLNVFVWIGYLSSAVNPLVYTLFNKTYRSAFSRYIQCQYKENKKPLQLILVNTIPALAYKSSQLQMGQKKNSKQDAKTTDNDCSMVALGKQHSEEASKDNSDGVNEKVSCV
Compound,Potency [1],Potency [2],Potency [3],Potency [4],Potency [5],Potency [6],Potency [7],Potency [8],Potency [9],Potency [10],Potency [11],Potency [12],Potency [13],Potency [14],Potency [15],Potency [16],Potency [17],Potency [18],Potency [19],Potency [20]
C[C@H](CCC(=O)O)[C@H]1CC[C@H]2[C@@H]3CC[C@@H]4C[C@H](O)CC[C@]4(C)[C@H]3CC[C@]12C,inactive,inactive,inactive,inactive,inactive,inactive,inactive,inactive,inactive,24.4 µM (active),inactive,inactive,inactive,inactive,inactive,inactive,–,–,–,–
CCCCCCCCn1sc(Cl)c(Cl)c1=O,13.7 µM (active),4.86 µM (active),inactive,inactive,inactive,inactive,36.3 µM (active),–,–,43.6 µM (active),inactive,inactive,–,inactive,inactive,inactive,27.3 µM (active),–,–,–
O=C1c2ccccc2-c2ccccc21,inactive,inactive,inactive,inactive,inactive,–,inactive,inactive,inactive,inactive,inactive,inactive,–,inactive,–,inactive,inactive,inactive,inactive,inactive
C[C@@H](CN(C)C)CN1c2ccccc2Sc2ccccc21,inactive,inactive,inactive,inactive,inactive,inactive,inactive,inactive,inactive,inactive,–,inactive,inactive,29.8 µM (active),–,–,1.68 µM (active),–,0.0041 µM (active),inactive
O=C(O)COc1ccc2ccccc2c1,inactive,inactive,inactive,inactive,–,inactive,inactive,inactive,inactive,inactive,inactive,inactive,–,inactive,–,–,inactive,–,inactive,–
FB(F)F,inactive,inactive,inactive,inactive,–,–,inactive,inactive,inactive,inactive,inactive,inactive,inactive,inactive,inactive,inactive,inactive,–,inactive,inactive
Cc1cc(C)c(/C=C2\C(=O)Nc3ccccc32)[nH]1,inactive,inactive,inactive,–,inactive,inactive,inactive,inactive,inactive,21.3 µM (active),inactive,inactive,–,–,–,inactive,inactive,inactive,inactive,–
Cc1c(C)c2c(c(C)c1OC(=O)c1cccnc1)CC[C@@](C)(CCC[C@H](C)CCC[C@H](C)CCCC(C)C)O2,inactive,inactive,inactive,inactive,–,–,inactive,inactive,inactive,inactive,inactive,inactive,inactive,inactive,inactive,inactive,–,–,inactive,–
CCSCC,inactive,72.5 µM (active),inactive,inactive,–,–,19.3 µM (active),inactive,inactive,inactive,inactive,inactive,inactive,inactive,–,inactive,inactive,–,inactive,inactive
O=C(Cl)c1ccc([N+](=O)[O-])cc1,inactive,inactive,inactive,inactive,–,–,inactive,inactive,–,inactive,inactive,inactive,inactive,inactive,–,inactive,inactive,–,inactive,inactive
Cc1cccc(C(=O)O)c1O,inactive,inactive,inactive,inactive,–,–,inactive,–,inactive,inactive,inactive,inactive,inactive,inactive,inactive,inactive,inactive,–,inactive,inactive
Cc1cc(C(=C2C=CC(=Nc3ccc(S(=O)(=O)O)cc3S(=O)(=O)O)C=C2)c2ccc(Nc3ccc(S(=O)(=O)O)cc3)cc2)ccc1N,inactive,inactive,inactive,inactive,–,–,inactive,inactive,inactive,inactive,inactive,inactive,inactive,–,inactive,inactive,inactive,–,inactive,inactive
CN(C)CCOC(c1ccccc1)c1ccc(Br)cc1 (centres undefined),inactive,inactive,inactive,inactive,–,–,inactive,inactive,–,–,3.65 µM (active),inactive,inactive,inactive,inactive,inactive,inactive,inactive,6.5 µM (active),inactive
Cc1c(Cl)cccc1Cl,inactive,inactive,inactive,inactive,–,–,inactive,inactive,inactive,–,inactive,inactive,–,inactive,inactive,inactive,inactive,–,inactive,inactive
CCCCCCCCCCCCC1CO1 (centres undefined),inactive,inactive,inactive,inactive,–,–,–,inactive,inactive,inactive,inactive,inactive,inactive,inactive,–,inactive,inactive,–,inactive,inactive
OC/C(Br)=C(\Br)CO,inactive,inactive,inactive,inactive,–,–,inactive,inactive,–,inactive,–,–,–,inactive,–,inactive,inactive,–,–,inactive
